The target in one experiment is Albumin (Bos taurus) (UniProt P02769). Put plainly: compounds binding labelled BSA control protein – biochemical, small-molecule microarray, Alexa647 label, 635/667 nm fluorescence, artefact control for SMM control protein annotation, profiling panel (AID 1118).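 Further: score merges 667 nm emission intensity and signal-to-noise per printed compound spot.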 Conditions: BSA-A647 binding, fluorescence 635 nm, higher = more signal.
Experiment [1] can be described thus: probe aXIP binding to arrayed compounds – biochemical, NeuroSMM set, 635/667 nm fluorescence, primary screen (AID 1119).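 Further: probe is the protein aXip251-270 applied at 1 µg/mL to compound-printed slides; binding of probe to printed compounds measured as 667 nm fluorescence plus signal to noise.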 As to conditions: small-molecule microarray, higher = more signal, called active from +8 up or from −8 down.
Experiment [2] in a line: probe aNOTCH3 binding on compound microarray – biochemical, small-molecule microarray, 635/667 nm fluorescence, primary screen (AID 1120).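 Further: probe is a biotin-tagged antibody raised against NOTCH3 rather than NOTCH3 protein; score merges spot fluorescence near 667 nm with spot signal to noise.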 As to conditions: higher = more signal.
A short description of experiment [3]: probe aNOTCH2 binding on compound microarray – biochemical, small-molecule microarray, 635/667 nm fluorescence, primary screen (AID 1121).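 Further: score merges feature fluorescence read at 667 nm with its signal to noise.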 Conditions: higher = more signal.
Experiment [4] has as its target Carbonic anhydrase 2 (Homo sapiens) (UniProt P00918). The experiment in a line: compounds binding carbonic anhydrase 2 – biochemical, small-molecule microarray, Alexa647-labelled CAII, profiling panel (AID 1122). Conditions: CAII-A647 binding fluorescence, higher = more signal.
Experiment [5] can be described thus: COS7 lysate on small-molecule microarray, probe aHis, 635 nm (AID 1123).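 Further: z-score combines 667nm fluorescence intensity with signal-to-noise per printed compound spot.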 Conditions: COS7 cell lysate, fluorescence, higher = more signal.
Experiment [6] in a line: probe aLAP1 signal on lysate-treated microarray – cell lysate, small-molecule microarray, COS7 lysate, primary screen (AID 1124).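 Further: lysate comes from COS7 cells expressing LAP1 and is applied at 0.3 µg/mL; score merges spot fluorescence near 667 nm with signal-to-noise over triplicate slides.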 As to conditions: probe aLAP1, fluorescence, higher = more signal.
For the next experiment, the system named is Sam68 (KHDRBS1). Put plainly: compounds binding KHDRBS1 protein – biochemical, small-molecule microarray, 635 nm fluorescence, primary screen (AID 1125).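 Further: score merges 667 nm channel intensity with signal to noise over triplicate slides.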 Conditions: higher = more signal.
Experiment [7] deals with Chordin-like protein 2 (CHRDL2). The experiment in a line: compounds binding chordin-like 2 – biochemical, small-molecule microarray, 635 nm fluorescence, primary screen (AID 1126).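 Further: printed compound slides probed with Chrdl2 protein at 4 µg/mL for 1 h at 4 C; score merges 667 nm emission intensity with signal to noise over three replicate slides.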 As to conditions: fluorescence 635 nm, higher = more signal.
The target in experiment [8] is Concanavalin-A (Canavalia ensiformis) (UniProt P02866). The experiment in a line: compounds binding concanavalin A lectin – biochemical, small-molecule microarray, Alexa647 label, 635 nm, artefact control for SMM control protein annotation, primary screen (AID 1127).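 Further: z combines 667 nm emission intensity with signal-to-noise across three replicate slides.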 Conditions: ConA-A647 binding fluorescence, higher = more signal.
Sequence of Concanavalin-A (Canavalia ensiformis) (P02866 whole entry, looked up): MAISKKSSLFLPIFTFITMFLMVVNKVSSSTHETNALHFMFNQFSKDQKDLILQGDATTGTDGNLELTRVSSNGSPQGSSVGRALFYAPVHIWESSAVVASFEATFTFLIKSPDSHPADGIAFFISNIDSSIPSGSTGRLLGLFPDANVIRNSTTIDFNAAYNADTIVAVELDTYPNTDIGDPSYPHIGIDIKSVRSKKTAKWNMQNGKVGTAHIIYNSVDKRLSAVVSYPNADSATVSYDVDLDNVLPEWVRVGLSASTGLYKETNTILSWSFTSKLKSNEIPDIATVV

Activity calls are given as the source filed them.

Sequence of Albumin (Bos taurus) (P02769 whole entry, looked up): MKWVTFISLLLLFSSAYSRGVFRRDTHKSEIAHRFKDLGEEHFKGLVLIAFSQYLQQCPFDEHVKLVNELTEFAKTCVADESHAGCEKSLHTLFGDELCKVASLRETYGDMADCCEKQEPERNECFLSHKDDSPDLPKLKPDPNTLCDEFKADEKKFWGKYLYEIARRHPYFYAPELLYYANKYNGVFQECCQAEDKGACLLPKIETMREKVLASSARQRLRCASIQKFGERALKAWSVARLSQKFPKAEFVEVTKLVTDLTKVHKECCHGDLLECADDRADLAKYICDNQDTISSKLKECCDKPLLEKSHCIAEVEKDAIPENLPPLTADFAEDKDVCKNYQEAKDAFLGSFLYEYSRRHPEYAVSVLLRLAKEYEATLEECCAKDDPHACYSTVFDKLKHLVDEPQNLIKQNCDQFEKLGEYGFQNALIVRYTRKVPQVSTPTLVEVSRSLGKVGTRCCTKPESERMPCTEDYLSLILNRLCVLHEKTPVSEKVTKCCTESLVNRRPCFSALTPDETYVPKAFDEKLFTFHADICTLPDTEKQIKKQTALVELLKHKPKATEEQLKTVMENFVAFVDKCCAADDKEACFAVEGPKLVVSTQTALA

With `CCCCCCCCCCC(O)C1C=CC2C(=O)N(C)C(=O)C2N1Nc1cc(OC)c(OC)c(OC)c1` (stereo not given), the composite z-score with Albumin (Bos taurus) is 0.869; in [2], -0.125; in experiment [3] it was -0.0521; in [4], 0.0172; in experiment [5] it was 1.44; in [6], 0.148. The figures for the composite z-score (with Sam68 (KHDRBS1); in experiment [7]; in experiment [8]) were -0.383, -1.3 and 0.245, respectively. In addition, the composite Z-score in experiment [1] is 0.776 (inactive).
For `O=C(NCCN1CCOCC1)[C@@H]1c2ccccc2C(=O)N(Cc2ccccc2)[C@H]1c1ccc(CO)cc1`, the composite z-score with Albumin (Bos taurus) is 0.16; in [2], -0.272; in experiment [3], -0.116; in [4], 0.688; in [5] it was 0.392; in experiment [6], -0.274. Moreover, the values for the composite z-score (in the experiment on Sam68 (KHDRBS1); in experiment [7]; in [8]) were -0.673, -1.38 and 0.581, respectively. For the same molecule, the composite Z-score in experiment [1] is 0.283 (inactive).
Consider `C[C@]1(C(=O)NCCN2CCOCC2)c2ccccc2C(=O)N(Cc2cc(F)cc(C(F)(F)F)c2)[C@H]1c1ccc(CO)cc1`, for which the composite z-score in the experiment with Albumin (Bos taurus) is 0.0744; in experiment [2], -0.159; in [3], -0.0928; in experiment [4] it was 0.773; in experiment [5] it was 2.18; in [6] it was 0.535. In addition, the results for the composite z-score (in the experiment with Sam68 (KHDRBS1); in experiment [7]; in [8]) were 0.692, -0.841 and 0.828, respectively. Also, the composite Z-score in experiment [1] was 0.0652 (inactive).
As for `C=C(/C(=C/C[C@@H](OC(=O)c1ccncc1)c1cccc(OCCO)c1)c1cnc2ccccc2c1)C(C)C`, the composite z-score with Albumin (Bos taurus) was 0.701; in [2] it was 0.178; in experiment [3], -0.0689; in experiment [4] it was 0.976; in [5] it was 1.69; in experiment [6] it was 1.38. The composite z-score in the experiment with Sam68 (KHDRBS1) was found to be 1.21; in experiment [7], 1.24; in experiment [8], 1.2. The composite Z-score in experiment [1] is 0.414 (inactive).
Turning to `COCCOC(=O)N1C(=O)[C@@]2(c3ccccc31)[C@H](c1ccccc1OCCO)N1[C@H](c3ccccc3)[C@H](c3ccccc3)OC(=O)[C@H]1[C@@H]2C(N)=O`, the composite z-score was 0.856 with Albumin (Bos taurus); -0.0324 in [2]; -0.181 in experiment [3]; 0.565 in experiment [4]; 2.36 in experiment [5]; 1.01 in [6]. Moreover, the figures for the composite z-score (with Sam68 (KHDRBS1); in [7]; in experiment [8]) were 1.3, 0.651 and 1.18, respectively. Also, in experiment [1], the composite Z-score is 1.26 (inactive).
As for `COC(=O)C(CC#Cc1ccc2c(c1)[C@]1(C(=O)N2)[C@H](C(=O)Nc2nc3ccccc3s2)[C@H]2C(=O)O[C@H](c3ccccc3)[C@H](c3ccccc3)N2[C@@H]1c1ccc(OCCO)cc1)C(=O)OC`, the composite z-score with Albumin (Bos taurus) was 0.942; in experiment [2], 0.178; in experiment [3] it was -0.0209; in [4] it was 0.553; in [5], 2.29; in [6], 1.04. Also, the composite z-score turned out to be 1.3 in the experiment with Sam68 (KHDRBS1), 0.517 in experiment [7] and 1.12 in experiment [8]. The composite Z-score in experiment [1] was 0.0898 (inactive).
On to `COC(=O)[C@@]1(Cc2ccc(F)cc2)[C@H]2c3cc(C(=O)N(C)C)n(Cc4ccc(O)c(OC)c4)c3C[C@H]2CN1C(=O)c1ccccc1`, for which the composite z-score with Albumin (Bos taurus) is 0.862; in experiment [2], 0.416; in experiment [3] it was -0.127; in [4] it was 0.659; in experiment [5], 1.08; in [6], -0.0606. In addition, the results for the composite z-score (with Sam68 (KHDRBS1); in experiment [7]; in [8]) were 0.607, -0.109 and 0.862, respectively. Besides, the composite Z-score in experiment [1] is -0.136 (inactive).
In the case of `NC(=O)[C@H]1[C@@H]2C(=O)O[C@@H](c3ccccc3)[C@@H](c3ccccc3)N2[C@@H](c2ccc(O)cc2)[C@]12C(=O)Nc1ccccc12`, the composite z-score in the experiment with Albumin (Bos taurus) was 0.295; in [2], -0.307; in [3], -0.173; in experiment [4], 0.769; in experiment [5], -0.115; in experiment [6], 0.0182. Besides, the composite z-score in the experiment with Sam68 (KHDRBS1) is -0.783; in experiment [7], -1.22; in [8], -0.411. For the same molecule, the composite Z-score in experiment [1] was 0.355 (inactive).
Regarding `COc1ccc(CCNC(=O)[C@@]2(Cc3ccccc3I)c3ccccc3C(=O)N(Cc3ccccc3Cl)[C@H]2c2ccc(CO)cc2)cc1`, the composite z-score with Albumin (Bos taurus) was -0.41; in [2], 0.385; in [3], 0.111; in experiment [4], 0.731; in [5], 1.34; in [6], 0.529. For the same molecule, the composite z-score is 0.576 in the experiment with Sam68 (KHDRBS1), -0.311 in experiment [7] and 0.555 in [8]. The composite Z-score in experiment [1] is 1.24 (inactive).
On to `COc1ccc(C(O)C2C=CC3C(=O)N(c4ccccc4)C(=O)C3N2Nc2ccccc2)cc1` (stereo not given), for which the composite z-score in the experiment with Albumin (Bos taurus) was 1.01; in experiment [2] it was 0.331; in [3], -0.0501; in [4], 0.781; in [5] it was 2.89; in [6] it was 0.326. The figures for the composite z-score (in the experiment on Sam68 (KHDRBS1); in experiment [7]; in [8]) were 1.17, -0.154 and 1.14, respectively. The composite Z-score in experiment [1] was -0.135 (inactive).
For the molecule `CCOC(=O)C[C@H]1[C@H](OC(=O)c2cc3ccccc3oc2=O)[C@@H](NC(=O)c2ccc3ccccc3c2)c2cc(OCCCO)ccc2N1C(=O)Cc1ccc(OC)cc1`, the composite z-score is 0.684 with Albumin (Bos taurus); -0.0377 in experiment [2]; -0.0131 in experiment [3]; 0.265 in experiment [4]; 1.69 in experiment [5]; 0.241 in experiment [6]. In addition, the composite z-score was 0.692 with Sam68 (KHDRBS1), 0.453 in experiment [7] and 0.69 in experiment [8]. Also, the composite Z-score in experiment [1] was -0.0384 (inactive).
As to `C=CCC(OC(C)=O)[C@@H]1[C@@H](N(Cc2cccc3ccccc23)C(=O)Cc2ccc(F)cc2)c2cc(OCCCO)ccc2N1C(=O)c1ccc(-c2ccccc2)cc1` (stereo not given in full), the composite z-score in the experiment with Albumin (Bos taurus) was 0.621; in [2], 0.0847; in [3], 0.054; in experiment [4] it was -0.119; in experiment [5], 0.644; in [6] it was 0.505. The results for the composite z-score (with Sam68 (KHDRBS1); in experiment [7]; in experiment [8]) were -0.738, -0.335 and -1.6, respectively. In addition, the composite Z-score in experiment [1] is -0.248 (inactive).

These data come from PubChem BioAssay.
